PubChem BioAssay AID720700 (The Scripps Research Institute Molecular Screening Center, 2013)
Among all 370,000 compounds or so, about 3,100 (0.84%) were called active. Only a selection was taken, and actives are over-represented in it overall. Unmarked numbers belong to inactive results. No stated cut-off is given here; in the data, active means inhibition above about 9.5%; inactive means the rest.

What follows are compounds tested against 1-phosphatidylinositol 4,5-bisphosphate phosphodiesterase gamma-1 (Homo sapiens) (UniProt P19174) (assay: blockers of human PLCG1 activity – biochemical, fluorescence, purified enzyme, primary screen (AID 720700)). Conditions: purified PLC-gamma1, fluorogenic substrate, at 12.2 µM, active compounds read high.
Chain of 1-phosphatidylinositol 4,5-bisphosphate phosphodiesterase gamma-1 (Homo sapiens) (P19174 whole entry, looked up): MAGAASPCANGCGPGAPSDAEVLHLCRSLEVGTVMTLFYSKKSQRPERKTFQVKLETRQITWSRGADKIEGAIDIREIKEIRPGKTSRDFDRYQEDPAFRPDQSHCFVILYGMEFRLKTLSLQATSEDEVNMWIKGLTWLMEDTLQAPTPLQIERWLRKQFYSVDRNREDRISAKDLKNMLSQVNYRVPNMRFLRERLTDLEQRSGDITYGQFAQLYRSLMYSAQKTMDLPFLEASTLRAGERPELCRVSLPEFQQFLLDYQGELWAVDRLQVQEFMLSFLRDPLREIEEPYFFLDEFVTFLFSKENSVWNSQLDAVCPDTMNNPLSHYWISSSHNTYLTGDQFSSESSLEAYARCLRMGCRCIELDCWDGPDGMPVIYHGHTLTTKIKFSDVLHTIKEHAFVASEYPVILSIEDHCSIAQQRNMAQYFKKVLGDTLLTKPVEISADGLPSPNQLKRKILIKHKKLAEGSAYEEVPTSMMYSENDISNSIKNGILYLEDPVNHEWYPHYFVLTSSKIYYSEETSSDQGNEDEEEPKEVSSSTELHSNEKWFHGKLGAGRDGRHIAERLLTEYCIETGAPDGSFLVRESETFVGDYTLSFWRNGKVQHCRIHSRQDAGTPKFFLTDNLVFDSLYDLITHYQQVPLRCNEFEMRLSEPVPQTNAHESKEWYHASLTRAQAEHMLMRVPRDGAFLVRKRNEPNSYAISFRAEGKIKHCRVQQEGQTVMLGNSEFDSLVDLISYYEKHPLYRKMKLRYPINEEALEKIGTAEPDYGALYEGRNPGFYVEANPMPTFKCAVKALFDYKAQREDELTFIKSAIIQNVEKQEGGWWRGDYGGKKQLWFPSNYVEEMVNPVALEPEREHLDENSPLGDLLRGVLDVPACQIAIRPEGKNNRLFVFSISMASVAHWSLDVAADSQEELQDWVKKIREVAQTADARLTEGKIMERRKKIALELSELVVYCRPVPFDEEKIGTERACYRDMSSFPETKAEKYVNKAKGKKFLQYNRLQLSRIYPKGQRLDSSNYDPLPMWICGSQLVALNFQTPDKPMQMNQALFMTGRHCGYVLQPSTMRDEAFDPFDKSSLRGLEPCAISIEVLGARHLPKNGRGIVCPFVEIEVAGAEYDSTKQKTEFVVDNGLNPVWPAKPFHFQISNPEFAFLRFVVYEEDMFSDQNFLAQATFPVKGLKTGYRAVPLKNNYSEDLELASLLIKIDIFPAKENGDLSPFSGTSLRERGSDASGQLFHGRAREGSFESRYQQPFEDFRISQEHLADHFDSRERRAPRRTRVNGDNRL

Question: Which inhibition does the source give for `O=c1c([N+](=O)[O-])cc(C(F)(F)F)cn1Cc1cccc(Cl)c1` here?
Answer: 11.6% (active)

Question: With `CC(C)n1c(CN2CCN(Cc3ccccc3)CC2)nc2ccccc21` as the compound, how does the inhibition read?
Answer: 9.89% (active)

Question: Which inhibition does the source give for `COC(=O)c1ccccc1NC(=O)CSc1n[nH]c(-c2ccncc2)n1` here?
Answer: 1.06%

Question: With `Cc1ccc(S(=O)(=O)N2CCCCC2)cc1NC(=O)CCNC(=O)c1ccccc1Cl` as the compound, how does the inhibition read?
Answer: 6.23%

Question: With `C[C@@H](NC(=O)c1ccccc1OCC(=O)Nc1ccc(I)cc1)C(=O)N(C)Cc1ccccc1` as the compound, how does the inhibition read?
Answer: -0.29%

Question: With `CCC(C)(C)c1ccc(Oc2ccc(NC(=O)COC(=O)C3=COCCO3)cc2)cc1` as the compound, how does the inhibition read?
Answer: 10.1% (active)

Question: For `COCCCN(C(=O)Cn1ncc2c(=O)oc3ccc(C)cc3c21)C(C)c1ccncc1` (configuration not stated), which inhibition is on record?
Answer: 2.83%

Question: For `Cc1cc(C)c(NC(=O)CN2CCCCCC2)c(C)c1`, which inhibition is on record?
Answer: 4.73%

Question: How did the inhibition turn out when `COC(CNC(=O)[C@H](Cc1ccccc1)NC1(C(=O)NC2CCCCC2)CCCCC1)OC` was run?
Answer: 0.41%

Question: How did the inhibition turn out when `O=C1N/C(=N\N=C\c2ccco2)SC1Cc1ccc(F)cc1` (configuration not stated) was run?
Answer: 2.17%

Question: With `O=C1CCC2(CCC(c3ccc(Cl)cc3)CC2)N1CCO` (configuration not stated) as the compound, how does the inhibition read?
Answer: 1.68%

Question: For `Cc1ccccc1CS(=O)(=O)Cc1ccc(C(=O)Nc2ccc(Cl)cc2)o1`, which inhibition is on record?
Answer: -2.55%

Question: `CCOC(=O)C(=O)N(Cc1ccccc1)c1ccccc1C(=O)Nc1cc(OC)ccc1OC` was tested. Which inhibition did it give?
Answer: 2.22%

Question: `O=C(NC1CCCCN(Cc2cccc(C(F)(F)F)c2)C1=O)c1ccccc1I` (configuration not stated) was tested. Which inhibition did it give?
Answer: -1.03%

Question: Which inhibition does the source give for `COc1ccc(C2C(C(C)=O)=C(O)C(=O)N2c2nccs2)cc1` (configuration not stated) here?
Answer: -25.2%

Question: For `CCCCC1S/C(=N/N=C/c2cccs2)NC1=O` (configuration not stated), which inhibition is on record?
Answer: -0.02%

Question: For `C[C@H]1[C@H](NC(=O)c2cccc(N(C)C)c2)CC[C@@]23CCCN2C(=O)CCC[C@@H]13`, which inhibition is on record?
Answer: -87.5%

Question: `COc1ccc(N2CC(C(=O)N[C@@H](C)C(=O)N3CCCCC3)CC2=O)cc1` (some centres not stated) was tested. Which inhibition did it give?
Answer: -2.8%

Question: `CCOc1ccc(Oc2c(Cl)cnn(-c3ccc(C)cc3)c2=O)cc1` was tested. Which inhibition did it give?
Answer: -4.67%

Question: Which inhibition does the source give for `O=C(Nc1ccc(Br)cc1)C1CCC(=O)N1Cc1ccccc1Cl` (configuration not stated) here?
Answer: 9.91% (active)

Question: For `O=C1c2ccccc2S(=O)(=O)N1CC(O)Cn1c2ccccc2c2ccccc21` (configuration not stated), which inhibition is on record?
Answer: 15.2% (active)

Question: For `CCN(CC)CCCNC(=O)c1ccc2c(=O)n(Cc3ccc4c(c3)OCO4)c(=S)[nH]c2c1`, which inhibition is on record?
Answer: -2.49%
